Source: publication PMC5540273 (PLoS ONE, 2017)

What was measured:
Settings in all cases: concentration: 1 μM, replicates: in singlicate; n = 1
ERK8 = system: T1, ERK8
T1 construct: gene MAPK15

ERN1 = system: ERN1
FAK = system: T2, FAK
T2 construct: gene PTK2

FER = system: FER
FES = system: FES
FGFR1 = system: FGFR1
FGFR2 = system: FGFR2
FGFR3 = system: FGFR3
FGFR4 = system: FGFR4
FGR = system: FGR
FLT1 = system: FLT1
FLT3-autoinhibited = system: FLT3-autoinhibited
FLT3 = system: FLT3
FLT4 = system: FLT4
FRK = system: FRK
FYN = system: FYN
GAK = system: GAK
GCN2(Kin.Dom.2,S808G) = system: T3, GCN2(Kin.Dom.2,S808G)
T3 construct: gene EIF2AK4

GRK1 = system: GRK1
GRK2 = system: T4, GRK2
T4 construct: gene ADRBK1
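Further: KINOMEscan kinase panel screen.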

Row | Structure (SMILES) | %Inh (ERK8) [%] | %Inh (ERN1) [%] | %Inh (FAK) [%] | %Inh (FER) [%] | %Inh (FES) [%] | %Inh (FGFR1) [%] | %Inh (FGFR2) [%] | %Inh (FGFR3) [%] | %Inh (FGFR4) [%] | %Inh (FGR) [%] | %Inh (FLT1) [%] | %Inh (FLT3-autoinhibited) [%] | %Inh (FLT3) [%] | %Inh (FLT4) [%] | %Inh (FRK) [%] | %Inh (FYN) [%] | %Inh (GAK) [%] | %Inh (GCN2(Kin.Dom.2,S808G)) [%] | %Inh (GRK1) [%] | %Inh (GRK2) [%]
1 | Cc1ccc(-c2nc(Nc3ccncc3)c3ccccc3n2)s1 [GSK189015] | 52 | 22 | 27 | 6 | 19 | 15 | 30 | 28 | 5 | 22 | 39 | 17 | 23 | 10 | 7 | 0 | 53 | 13 | 9 | 1
2 | Cc1cnc(N)c(/C=C/c2cncc(C(=O)NCCc3ccc(Cl)cc3Cl)c2)c1.Cl [GSK190937] | 0 | 0 | 0 | 4 | 0 | 0 | 9 | 13 | 6 | 17 | 0 | 0 | 2 | 7 | 6 | 20 | 29 | 3 | 0 | 0
3 | Cc1cccc2c(-c3ccncn3)c(-c3ccc(F)cc3)nn12 [GW515532] | 100 | 1 | 0 | 8 | 0 | 15 | 0 | 0 | 0 | 1 | 32 | 12 | 0 | 10 | 0 | 1 | 76 | 18 | 3 | 0
4 | CN1c2ccc(-c3ccc(C(N)=O)cc3)cc2-c2[nH]ncc2S1(=O)=O | 17 | 0 |  | 8 | 11 | 5 | 0 | 0 | 0 | 20 | 5 | 27 | 31 | 0 | 0 | 3 | 6 | 33 | 1 | 0
5 | CCn1c(-c2ccccc2)nc2cnccc21 [SB-733416] | 23 | 0 | 2 | 18 | 0 | 18 | 0 | 0 | 23 | 22 | 53 | 0 | 0 | 27 | 27 | 14 | 0 | 0 | 6 | 0
6 | Nc1ncnc2occ(-c3ccc4c(c3)CCN4C(=O)Cc3cc(F)ccc3F)c12 [GSK2645446] | 0 | 0 | 0 | 8 | 0 | 0 | 0 | 17 | 1 | 16 | 6 | 0 | 0 | 1 | 0 | 0 | 0 | 0 | 0 | 0
7 | O=C1NC(=O)C(c2ccc(Cl)cc2)=C1Nc1cccc(Cl)c1 [SB-317651] | 10 | 3 | 0 | 0 | 0 | 0 | 0 | 4 | 0 | 0 | 0 | 11 | 0 | 0 | 0 | 0 | 0 | 2 | 11 | 0
8 | CNc1nc(-c2ccc3c(N)n[nH]c3c2)cc(N2C[C@@H](C(=O)Nc3ccccc3)CC[C@H]2C)n1 [GSK2298859] | 0 | 2 | 0 | 33 | 0 | 23 | 0 | 16 | 0 | 22 | 35 | 0 | 0 | 12 | 0 | 2 | 0 | 0 | 100 | 0
9 | CC(C)c1cc(-c2ccc3c(N)n[nH]c3c2)nc(N)n1 [GSK2250882] | 0 | 4 | 0 | 14 | 19 | 0 | 18 | 9 | 8 | 34 | 4 | 0 | 0 | 0 | 0 | 22 | 13 | 0 | 0 | 0
10 | CNC(=O)c1ccc(C)c(-n2c(C)cc(OCc3ccc(F)cc3F)c(Br)c2=O)c1 | 13 | 0 | 0 | 18 | 0 | 0 | 0 | 0 | 0 | 0 | 2 | 0 | 0 | 0 | 0 | 0 | 0 | 0 | 0 | 4
11 | COc1cccc(CNC(=O)NC2CCN(c3ccnc(Nc4ccc(F)cc4)n3)C2)c1 (stereo not shown) [GSK1379723] | 60 | 4 | 0 | 6 | 0 | 0 | 3 | 15 | 10 | 8 | 31 | 0 | 0 | 12 | 16 | 0 | 12 | 0 | 13 | 0
12 | COc1ccc2cc(-c3nc(-c4ccccc4C(C)C)[nH]c3-c3ccncc3)ccc2c1 [SB-660566] | 0 | 14 | 0 | 0 | 0 | 0 | 12 | 13 | 20 | 21 | 19 | 4 | 0 | 22 | 8 | 12 | 40 | 4 | 0 | 0
13 | CS(=O)(=O)Cc1ccc(Nc2nccc(-c3c(-c4cccc(NC(=O)C5CCCCC5)c4)nn4ncccc34)n2)cc1 [GSK350559] | 0 | 33 | 0 | 8 | 0 | 0 | 41 | 16 | 6 | 27 | 63 | 25 | 88 | 52 | 4 | 1 | 14 | 0 | 0 | 44
14 | CNc1nc(-c2ccc3c(N)n[nH]c3c2)cc(N2C[C@@H](C(=O)NC3CCCCC3)OC[C@H]2C)n1 [GSK2375584] | 0 | 0 | 0 | 34 | 0 | 13 | 27 | 27 | 7 | 17 | 25 | 20 | 0 | 0 | 4 | 6 | 0 | 0 | 12 | 0
15 | Cn1cncc1-c1cc2c(Nc3ccc(OCc4ccccc4)cc3)ncnc2cn1 [GW281179] | 0 | 0 | 0 | 14 | 0 | 9 | 19 | 2 | 12 | 18 | 19 | 0 | 0 | 0 | 6 | 28 | 0 | 1 | 0 | 9
16 | Cc1ccc(NC(=O)Nc2ccc(Cl)cc2)cc1-c1ccc(C(=O)Nc2ccncc2)cc1 [GSK1398472] | 0 | 0 | 0 | 15 | 0 | 0 | 39 | 13 | 14 | 18 | 27 | 3 | 22 | 0 | 31 | 0 | 0 | 17 | 0 | 0
17 | Cn1cnc2c(N)ncnc21 [SKF-97623] | 12 | 0 | 0 | 0 | 0 | 0 | 0 | 0 | 0 | 51 | 0 | 100 | 0 | 0 | 0 | 0 | 0 | 27 | 0 | 29
18 | CC(=O)c1c(C)c2cnc(Nc3ccn(C)n3)nc2n(C2CCCC2)c1=O | 17 | 0 | 0 | 9 | 0 | 0 | 0 | 0 | 11 | 0 | 4 | 2 | 0 | 0 | 28 | 0 | 0 | 36 | 0 | 17
19 | CCc1ccc(-c2ccc3c(c2)-c2n[nH]cc2S(=O)(=O)N3C)cc1 | 0 | 0 |  | 6 | 2 | 6 | 0 | 0 | 0 | 9 | 14 | 4 | 56 | 0 | 2 | 14 | 0 | 24 | 6 | 0
20 | COc1cccc(NC(=O)Nc2ccc(C)c(-c3ccc(C(=O)Nc4ccncc4)cc3)c2)c1 [GSK1398474] | 1 | 1 | 13 | 42 | 12 | 9 | 0 | 28 | 3 | 32 | 37 | 0 | 25 | 41 | 10 | 25 | 0 | 0 | 28 | 0
21 | CC(=O)c1cccc(NC(=O)NC2CCN(c3ccnc(Nc4ccc(F)cc4)n3)C2)c1 (stereo not shown) [GSK1379710] | 0 | 19 | 0 | 3 | 0 | 0 | 0 | 6 | 11 | 0 | 27 | 11 | 0 | 12 | 0 | 27 | 5 | 0 | 0 | 10
